Drawing on PubChem BioAssay (NCI), this text covers growth for 38 compounds.

Molecules are shown by their SMILES. Compounds without any hit were thinned out: in the full panel of roughly 83,000, 20% have a hit.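 The endpoint reported here, percent growth, reads 100 for growth as untreated, 0 for no net growth and -100 for all cells dead.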 Values without a mark were called inactive. Active and inactive are the calls of the source. How the source made its calls: active means growth percent below 10; inactive means the rest.

One assay has as its system 786-0 renal. As to the kind of experiment: NCI-60 one-dose screen, 48 h (100 = growth as untreated, 0 = no growth, -100 = all killed). As to conditions: 10 µM unless noted.
Consider `O=C1COCCN1c1ccc(NCc2cn(C(=O)c3ccc(Cl)cc3)c3ccccc23)cc1`, for which the growth was 65.8%.
In the case of `COc1ccc(-c2cnc3ccccc3n2)cc1`, the growth was 95.4%.
As for `CCOC(=O)C1=C(N)Oc2c(sc3c(C)cccc23)C1c1ccc(OC)cc1` (stereo unspecified), the growth is 49.3%.
For `FC(F)(F)c1cc(Nc2ccc3c(OCCCN4CCOCC4)cccc3n2)ccc1Cl`, the growth is -42.1% (active).
`COc1cc(C(=O)c2cc(C)c3[nH]c4ccc(O)cc4c3c2C)cc(OC)c1OC`: the growth is 13.8%.
On to `Cc1ccc(C(=O)N/N=C/c2cccc(Oc3ccccc3)c2)cn1`, for which the growth is 18.3%.
The same measure, in the same setting: next, `CC(=O)CC(c1cccs1)c1c(-c2ccccc2)[nH]c2ccccc12` (stereo unspecified): 98.9%.
Still for that read-out and setting: next, `NC(=O)C1(Nc2ccc(Br)cc2)CCCC1`: 102%.
`COc1ccc(-c2c(C(=O)NS(C)(=O)=O)n(Cc3cccc(C(F)(F)F)c3)c3ccccc23)cc1`: the growth is 95.3%.
As for `O=C1NC(=O)C(c2ccccc2)(c2ccccc2)N1Cc1cn(-c2c3ccccc3nc3ccccc23)nn1`, the growth was 87.3%.
On to `CCCCn1c(-c2ccc(C(=O)O/N=C(\N)c3ccc(OC)cc3)cc2)nc(-c2ccccc2)c1-c1ccccc1`, for which the growth was -63.9% (active).
Still for that read-out and setting: next, `COc1cc(Nc2nc(NCCN)nc3cc[nH]c(=O)c23)cc(OC)c1`: 86.9%; `COc1ccc(-c2[nH]c3ccc(OC)cc3c2/C=C(\C#N)S(=O)(=O)c2ccccc2)cc1`: 27.8%.
For the compound `COc1ccc(C2=Nn3c(nnc3-c3cc(Cl)cc(Cl)c3Cl)SC2)cc1`, the growth is 6.36% (active).
On the same count and under the same terms, next, `COc1ccc(C(=S)N2CCN(c3cccc(C)c3)CC2)cc1OC`: 80.6%; `COc1cc(CCCO)c(OC)c(OC)c1OC`: 103%.
Same read-out and setting: next, `O=C(Nc1nc2ccc(F)cc2s1)c1cccnc1Nc1ccc(Cl)cc1Cl`: 45.8%; `Cc1cccc2c3c(sc12)C(c1ccc(F)cc1)C(C#N)=C(N)O3` (stereo unspecified): 16.7%.
`BrCCCc1n(Cc2ccc3ccccc3c2)c2ccccc2[n+]1Cc1ccc2ccccc2c1`: the growth was -90.7% (active).
Same read-out and setting: the same measure for `CCOC(=O)Cn1c(C)c(/C=N/NC(=O)c2cc3c(ccc4ccccc43)o2)c2ccccc21`: 20.7%.
`CCOC(=O)c1sc2ncc(-c3ccc(OC)cc3)n2c1C`: the growth is 106%.
Consider `O=c1c2cccc(F)c2sc2c(NCCCNCCO)nc3ccccc3c12`, for which the growth was 48.5%.
`CNCCCNc1nc2ccccc2c2c(=O)c3cc(F)ccc3sc12`: the growth is 61.5%.
Same read-out and setting: the same measure for `CC(=O)OC[C@H]1OC(Sc2sc(C(=O)c3ccc(Cl)cc3)c(N)c2-c2nc3ccccc3s2)[C@H](OC(C)=O)[C@@H](OC(C)=O)[C@@H]1OC(C)=O` (stereo partly specified): 99.3%; for `OC(c1ccccc1)C(NC(Cc1ccccc1)c1ccccc1)c1ccccc1` (stereo unspecified): 81.4%.
The same measure, in the same setting: the same measure for `CCOC(=O)c1cn2ncnc(Oc3ccc(NC(=O)NCCN(C)C)c(Cl)c3)c2c1C`: 76.1%; for `Cc1nc2ccccc2c(/C=C/c2ccccc2)c1C(=O)/C=C/c1ccc(C(F)(F)F)cc1`: -76.4% (active).
On to `Cc1[nH]c(C(=O)Nc2ccc(C(=O)NCCN)cc2OC(C)C)c(Cl)c1Cl`, for which the growth is 44%.
For the compound `CN1CCN(c2ccc(-c3cnc4c(-c5csc6ccccc56)cnn4c3)cc2)CC1`, the growth is -68.5% (active).
Take `c1ccc(-c2nc3sc(-c4ccccc4)cn3n2)cc1`: the growth was 105%.
For the compound `COc1c(B(O)O)cc(F)cc1-c1nc2ccc3[nH]ncc3c2c2c1CCCC2`, the growth is 1.01% (active).
Still for that read-out and setting: the same measure for `CNCCCC12CCC(c3ccccc31)c1ccccc12`: 65.7%; for `C=C1C(=O)O[C@H]2[C@H]1CC/C(COC(=O)C(C)c1ccc(CC(C)C)cc1)=C\CC[C@@]1(C)O[C@@H]21` (stereo partly specified): -93.4% (active); for `CC1=C(C)C(=O)C(Nc2cccc(C(=O)OC(C)(C)C)c2)=C(Br)C1=O`: 96.2%.
`COc1ccc(C2CC(c3ccc(Nc4ccnc5cc(Cl)ccc45)cc3)=NN2C=O)cc1` (stereo unspecified): the growth is 70.5%.
Same read-out and setting: the same measure for `Cc1nc(NC(=O)COc2ccc(/C=C3\Cc4ccc(Cl)cc4C3=O)cc2)sc1C`: 103%; for `Cc1ccc2c(-c3cc(-c4ccccc4)nc(N)c3C#N)cc(=O)oc2c1`: 92.2%.
Consider `CN(C)c1ccc(/C=N\Nc2cc(=O)[nH]c3ccc(Cl)cc23)cc1`, for which the growth is 102%.

Another assay concerns COLO 205 colon. The assay is described as above. As to conditions: 10 µM unless noted.
With `O=C1COCCN1c1ccc(NCc2cn(C(=O)c3ccc(Cl)cc3)c3ccccc23)cc1`, the growth was 29.3%.
As for `COc1ccc(-c2cnc3ccccc3n2)cc1`, the growth was 104%.
Take `CCOC(=O)C1=C(N)Oc2c(sc3c(C)cccc23)C1c1ccc(OC)cc1` (stereo unspecified): the growth is 118%.
As for `FC(F)(F)c1cc(Nc2ccc3c(OCCCN4CCOCC4)cccc3n2)ccc1Cl`, the growth is -38.1% (active).
With `COc1cc(C(=O)c2cc(C)c3[nH]c4ccc(O)cc4c3c2C)cc(OC)c1OC`, the growth is 7.01% (active).
Turning to `Cc1ccc(C(=O)N/N=C/c2cccc(Oc3ccccc3)c2)cn1`, the growth is 65.2%.
The same measure, in the same setting: the same measure for `CC(=O)CC(c1cccs1)c1c(-c2ccccc2)[nH]c2ccccc12` (stereo unspecified): 107%.
`NC(=O)C1(Nc2ccc(Br)cc2)CCCC1`: the growth was 104%.
For `COc1ccc(-c2c(C(=O)NS(C)(=O)=O)n(Cc3cccc(C(F)(F)F)c3)c3ccccc23)cc1`, the growth is 105%.
The same measure, in the same setting: the same measure for `O=C1NC(=O)C(c2ccccc2)(c2ccccc2)N1Cc1cn(-c2c3ccccc3nc3ccccc23)nn1`: 107%.
Still for that read-out and setting: next, `CCCCn1c(-c2ccc(C(=O)O/N=C(\N)c3ccc(OC)cc3)cc2)nc(-c2ccccc2)c1-c1ccccc1`: 0.164% (active); `COc1cc(Nc2nc(NCCN)nc3cc[nH]c(=O)c23)cc(OC)c1`: 55.3%; `COc1ccc(-c2[nH]c3ccc(OC)cc3c2/C=C(\C#N)S(=O)(=O)c2ccccc2)cc1`: -43.4% (active).
Still for that read-out and setting: next, `COc1ccc(C2=Nn3c(nnc3-c3cc(Cl)cc(Cl)c3Cl)SC2)cc1`: -34.4% (active); `COc1ccc(C(=S)N2CCN(c3cccc(C)c3)CC2)cc1OC`: 80.2%; `COc1cc(CCCO)c(OC)c(OC)c1OC`: 122%.
Turning to `O=C(Nc1nc2ccc(F)cc2s1)c1cccnc1Nc1ccc(Cl)cc1Cl`, the growth is 2.35% (active).
Consider `Cc1cccc2c3c(sc12)C(c1ccc(F)cc1)C(C#N)=C(N)O3` (stereo unspecified), for which the growth is -37.3% (active).
The same measure, in the same setting: next, `BrCCCc1n(Cc2ccc3ccccc3c2)c2ccccc2[n+]1Cc1ccc2ccccc2c1`: -61.2% (active); `CCOC(=O)Cn1c(C)c(/C=N/NC(=O)c2cc3c(ccc4ccccc43)o2)c2ccccc21`: -39.9% (active); `CCOC(=O)c1sc2ncc(-c3ccc(OC)cc3)n2c1C`: 105%.
On the same count and under the same terms, the same measure for `O=c1c2cccc(F)c2sc2c(NCCCNCCO)nc3ccccc3c12`: -44.4% (active); for `CNCCCNc1nc2ccccc2c2c(=O)c3cc(F)ccc3sc12`: -47.8% (active); for `CC(=O)OC[C@H]1OC(Sc2sc(C(=O)c3ccc(Cl)cc3)c(N)c2-c2nc3ccccc3s2)[C@H](OC(C)=O)[C@@H](OC(C)=O)[C@@H]1OC(C)=O` (stereo partly specified): 90.4%.
On to `OC(c1ccccc1)C(NC(Cc1ccccc1)c1ccccc1)c1ccccc1` (stereo unspecified), for which the growth is 101%.
On the same count and under the same terms, next, `CCOC(=O)c1cn2ncnc(Oc3ccc(NC(=O)NCCN(C)C)c(Cl)c3)c2c1C`: 55.9%; `Cc1nc2ccccc2c(/C=C/c2ccccc2)c1C(=O)/C=C/c1ccc(C(F)(F)F)cc1`: -25.7% (active).
`Cc1[nH]c(C(=O)Nc2ccc(C(=O)NCCN)cc2OC(C)C)c(Cl)c1Cl`: the growth was -45.7% (active).
For the compound `CN1CCN(c2ccc(-c3cnc4c(-c5csc6ccccc56)cnn4c3)cc2)CC1`, the growth was -80.9% (active).
Still for that read-out and setting: next, `c1ccc(-c2nc3sc(-c4ccccc4)cn3n2)cc1`: 94.5%.
Same read-out and setting: the same measure for `COc1c(B(O)O)cc(F)cc1-c1nc2ccc3[nH]ncc3c2c2c1CCCC2`: -3.77% (active); for `CNCCCC12CCC(c3ccccc31)c1ccccc12`: 7.78% (active); for `C=C1C(=O)O[C@H]2[C@H]1CC/C(COC(=O)C(C)c1ccc(CC(C)C)cc1)=C\CC[C@@]1(C)O[C@@H]21` (stereo partly specified): -10.1% (active).
For `CC1=C(C)C(=O)C(Nc2cccc(C(=O)OC(C)(C)C)c2)=C(Br)C1=O`, the growth is 114%.
The same measure, in the same setting: the same measure for `COc1ccc(C2CC(c3ccc(Nc4ccnc5cc(Cl)ccc45)cc3)=NN2C=O)cc1` (stereo unspecified): 89.4%.
As for `Cc1nc(NC(=O)COc2ccc(/C=C3\Cc4ccc(Cl)cc4C3=O)cc2)sc1C`, the growth was 120%.
Consider `Cc1ccc2c(-c3cc(-c4ccccc4)nc(N)c3C#N)cc(=O)oc2c1`, for which the growth is 108%.
Same read-out and setting: next, `CN(C)c1ccc(/C=N\Nc2cc(=O)[nH]c3ccc(Cl)cc23)cc1`: 112%.
